Some test systems named below: NCI-H23 lung; NCI-H226 lung; NCI-H322M lung; HOP-62 NSCLC; NCI-H460 lung; HOP-92 NSCLC; NCI-H522 lung; A549/ATCC NSCLC; 786-0 renal; COLO 205 colon; DU-145 prostate; K-562 leukemia; MALME-3M melanoma; MDA-MB-231 breast; RXF 393 renal; SF-268 CNS; SF-295 CNS; SF-539 CNS; UACC-257 melanoma; M14 melanoma.
Holding throughout (assay): NCI-60 one-dose screen, 48 h (100 = growth as untreated, 0 = no growth, -100 = all killed)
Common to all, as to conditions: 10 µM unless noted

The source of these data is PubChem BioAssay (NCI).

About 83,000 compounds went through this panel and 20% of them were active in at least one assay; those are over-represented in the sample as a whole.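 Testing used 96-well plates and a 48-hour single-concentration exposure. Example: -40 means 40% of the starting cells died.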 Unmarked numbers belong to inactive results. The source made the active and inactive calls. How the source made its calls: active means growth percent below 10; inactive means the rest.

With `COC(=O)[C@@H](Cc1c[nH]c2ccccc12)NC[C@@H](O)CN1C(=O)/C(=C\c2cc(OC)c(OC)c(OC)c2)c2ccccc21`, the growth with NCI-H23 lung is 76.6%; in the test with NCI-H226 lung it was 58.5%; in the test on NCI-H322M lung, 84.8%; in the test on HOP-62 NSCLC it was 64.8%; with NCI-H460 lung, 68.2%; in the test with HOP-92 NSCLC, 68%. The growth in the test on NCI-H522 lung was 67.4%; in the test on A549/ATCC NSCLC, 67.2%; with 786-0 renal, 77.6%; in the test on COLO 205 colon it was 73.8%; in the test on DU-145 prostate, 75.1%; in the test on K-562 leukemia it was 36%. For the same molecule, the growth is 84.8% in the test on MALME-3M melanoma; 82.5% in the test with MDA-MB-231 breast; 72% with RXF 393 renal; 70.6% in the test on SF-268 CNS; 69.4% in the test on SF-295 CNS; 93.3% with SF-539 CNS. Besides, the growth with UACC-257 melanoma was 62.2%; with M14 melanoma, 64.6%.
As to `O=C(CN1C(=O)NC2NC(=O)NC21)N/N=C/c1cccc([N+](=O)[O-])c1` (stereo not given), the growth in the test with NCI-H23 lung was 104%; with NCI-H226 lung it was 94%; with NCI-H322M lung, 108%; in the test with HOP-62 NSCLC it was 107%; in the test on NCI-H460 lung, 107%; in the test with HOP-92 NSCLC, 123%. The growth in the test on NCI-H522 lung is 97.3%; in the test with A549/ATCC NSCLC it was 112%; with 786-0 renal it was 106%; in the test with COLO 205 colon it was 122%; in the test on DU-145 prostate it was 110%; with K-562 leukemia it was 103%. Further, the growth was 105% with MALME-3M melanoma; 104% in the test with MDA-MB-231 breast; 104% with RXF 393 renal; 99% with SF-268 CNS; 102% with SF-295 CNS; 100% in the test with SF-539 CNS. Besides, the growth was 118% in the test with UACC-257 melanoma and 109% with M14 melanoma.
As to `CCN1CCN(c2cc(C(=O)Nc3cccc(Nc4ccc5c(OC)cccc5n4)c3)cc(C(F)(F)F)c2)CC1`, the growth in the test on NCI-H23 lung is 44.5%; in the test with NCI-H226 lung, 45.1%; with NCI-H322M lung, 26.2%; in the test on HOP-62 NSCLC it was 5.17% (active); in the test with NCI-H460 lung it was -48.7% (active); in the test with HOP-92 NSCLC, -3.85% (active). The growth was -45.2% (active) in the test with NCI-H522 lung; 21.1% in the test on A549/ATCC NSCLC; -70.1% (active) in the test with 786-0 renal; -77.1% (active) in the test with COLO 205 colon; 23.3% in the test on DU-145 prostate; -29.8% (active) in the test on K-562 leukemia. Besides, the growth with MALME-3M melanoma was -59.6% (active); in the test with MDA-MB-231 breast, 9.58% (active); in the test with RXF 393 renal, 17.3%; with SF-268 CNS, 32.8%; in the test on SF-295 CNS, 14%; in the test on SF-539 CNS, 19.5%. In addition, the growth was -40.3% (active) in the test on UACC-257 melanoma and -41.9% (active) with M14 melanoma.
Take `Cn1ccnc1C(=O)/C=C/c1ccc(C(=O)Nc2c(F)c(F)c(F)c(F)c2F)cc1`: the growth is -28.5% (active) in the test with NCI-H23 lung; 13% with NCI-H226 lung; 6.92% (active) in the test on NCI-H322M lung; 1.97% (active) in the test with HOP-62 NSCLC; -41% (active) with NCI-H460 lung; 49.7% with HOP-92 NSCLC. Also, the growth was 4.29% (active) in the test on NCI-H522 lung; 6.57% (active) in the test with A549/ATCC NSCLC; -34.6% (active) with 786-0 renal; -24.2% (active) in the test with COLO 205 colon; 12.3% in the test on DU-145 prostate; 1.03% (active) in the test with K-562 leukemia. Further, the growth was 80.9% in the test on MALME-3M melanoma; 7.97% (active) in the test with MDA-MB-231 breast; -52% (active) in the test with RXF 393 renal; 3.53% (active) with SF-268 CNS; 18.2% in the test on SF-295 CNS; -69.9% (active) with SF-539 CNS. For the same molecule, the growth in the test with UACC-257 melanoma was 73.7%; in the test with M14 melanoma it was 19.2%.
For the molecule `COC(CCP(=O)(c1ccccc1)c1ccccc1)(C(=O)c1ccccc1)c1ccccc1` (stereo not given), the growth with NCI-H23 lung was 77.3%; with NCI-H226 lung, 85.7%; with NCI-H322M lung, 72.8%; in the test on HOP-62 NSCLC, 88%; with NCI-H460 lung, 50%; in the test on HOP-92 NSCLC, -8.84% (active). In addition, the growth was 28.9% in the test on NCI-H522 lung; 48.1% in the test on A549/ATCC NSCLC; 89.4% in the test with 786-0 renal; 62.4% in the test with COLO 205 colon; 111% in the test with DU-145 prostate; 9.03% (active) in the test on K-562 leukemia. Besides, the growth with MALME-3M melanoma is 96.3%; in the test with MDA-MB-231 breast, 73.6%; in the test with RXF 393 renal, 76.2%; in the test on SF-268 CNS it was 86.1%; in the test on SF-295 CNS, 32.1%; in the test with SF-539 CNS, 87.2%. For the same molecule, the growth in the test with UACC-257 melanoma was 64.3%; in the test with M14 melanoma, 63%.
As for `CSc1nn2c(-c3cc4cc(Br)ccc4oc3=O)ccnc2c1C#N`, the growth was 95.3% in the test on NCI-H23 lung; 99.3% in the test with NCI-H226 lung; 102% with NCI-H322M lung; 97.9% in the test on HOP-62 NSCLC; 104% in the test with NCI-H460 lung; 105% with HOP-92 NSCLC. Further, the growth was 92.8% in the test on NCI-H522 lung; 107% in the test with A549/ATCC NSCLC; 101% in the test with 786-0 renal; 119% with COLO 205 colon; 110% in the test with DU-145 prostate; 104% with K-562 leukemia. Moreover, the growth is 120% in the test with MALME-3M melanoma; 105% with MDA-MB-231 breast; 109% with RXF 393 renal; 103% in the test with SF-268 CNS; 103% with SF-295 CNS; 106% in the test on SF-539 CNS. Moreover, the growth was 106% in the test on UACC-257 melanoma and 104% with M14 melanoma.
`COc1ccccc1-c1nc2ccc3[nH]ncc3c2c2c1CCCC2`: the growth in the test with NCI-H23 lung was 69%; in the test on NCI-H226 lung, 81.4%; in the test on NCI-H322M lung, 82.8%; in the test with HOP-62 NSCLC, 61.2%; with NCI-H460 lung, 82.5%; in the test on HOP-92 NSCLC, 70.5%. Moreover, the growth in the test with NCI-H522 lung was 55%; in the test on A549/ATCC NSCLC it was 65.2%; with 786-0 renal it was 67.7%; in the test with COLO 205 colon, 74.7%; with DU-145 prostate, 73.5%; in the test with K-562 leukemia, 83.3%. Moreover, the growth is 99.2% with MALME-3M melanoma; 62.4% with MDA-MB-231 breast; 51.2% with RXF 393 renal; 55.6% with SF-268 CNS; 70.5% in the test with SF-295 CNS; 50.5% in the test on SF-539 CNS. Also, the growth in the test on UACC-257 melanoma was 86.4%; with M14 melanoma it was 76.3%.
